Here are results for 90 molecules from PubChem BioAssay AID1778 (Sanford-Burnham Center for Chemical Genomics, 2009).

Structures are written as SMILES. The whole screen tested about 290,000 compounds, of which about 260 (0.09%) were called active. The list comes from a sample in which actives are over-represented; it also holds similar structures and randomly drawn compounds. Entries with a potency or affinity are not part of this list. Values without a mark were called inactive. No stated cut-off is given here; in the data, active means inhibition above about 50%; inactive means the rest.

For this test, the target named is Kappa-type opioid receptor (Homo sapiens) (UniProt P41145). Nature of the test: KOR antagonists, beta-arrestin recruitment, cell-based, luminescence, uHTS (AID 1778). The note with it: antagonist mode, hits give high values; at 10 µM unless noted.
Kappa-type opioid receptor (Homo sapiens), sequence (P41145 whole entry, looked up): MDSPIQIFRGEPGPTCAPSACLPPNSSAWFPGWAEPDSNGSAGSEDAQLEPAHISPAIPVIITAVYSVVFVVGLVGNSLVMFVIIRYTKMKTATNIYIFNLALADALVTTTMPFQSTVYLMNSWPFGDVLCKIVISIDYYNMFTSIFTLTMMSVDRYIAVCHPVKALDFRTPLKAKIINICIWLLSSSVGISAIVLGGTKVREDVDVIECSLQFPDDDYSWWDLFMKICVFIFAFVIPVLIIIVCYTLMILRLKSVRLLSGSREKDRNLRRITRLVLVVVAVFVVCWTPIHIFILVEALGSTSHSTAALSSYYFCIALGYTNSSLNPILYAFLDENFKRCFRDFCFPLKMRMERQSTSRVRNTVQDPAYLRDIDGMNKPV
What is called inhibition is the drop in the measured response relative to a control, in per cent. Take `O=C(Oc1cccc2cccnc12)c1cccc([N+](=O)[O-])c1`: the inhibition was -16.3% [at 20 µM]. For `COc1cc(CNS(=O)(=O)c2ccc3c(c2)CC(C)N3C(=O)C2CCC2)cc(OC)c1OC` (stereo not given) the value was -10.7%; for `COc1cc(OC)c(OC)cc1/C=N/NC(=S)NCC1CCCO1` (stereo not given), 1.1%. Take `CC(CCc1ccccc1)NC(=O)c1ccc(NC(=O)c2ccc(Cl)cc2Cl)cc1` (stereo not given): the inhibition is 26.3%. Consider `Cc1csc(SCC(=O)NC(=O)C2CCCCC2)n1`, for which the inhibition is -17.4%. The same measure for `N#Cc1ccc(NC(=O)CSc2cn[nH]n2)cc1`: -56.1%; for `COc1cccc(NC(=O)CSc2ccc3nnc(-c4ccccn4)n3n2)c1`: 3%; for `C/C(=N/NC(=O)CNC(=O)c1ccccn1)c1ccc([N+](=O)[O-])cc1`: 6.2%.

`CC(C)C(=O)OCC(=O)NCc1ccccc1Cl`: the inhibition is -7.3%.

With `CC1=CC(=Nc2c(C)n(C)n(-c3ccccc3)c2=O)C=CC1=O`, the inhibition is 35.7%.

Take `Cc1cn(-c2cc(C(=O)Nc3ccc(C)c(NC(=O)C(=O)c4c[nH]c5ccccc45)c3)cc(C(F)(F)F)c2)cn1`: the inhibition is 0.6%.

Consider `O=C(CSc1cccc2cccnc12)N/N=C/c1ccc(F)cc1`, for which the inhibition was 17.3%.

Regarding `COc1ccc(NC(=O)c2ccc(CN(c3cc(Cl)ccc3C)S(=O)(=O)c3ccccc3)cc2)cc1OC`, the inhibition is -2.5%. With `O=C(N/N=C/c1ccc2ncccc2c1)c1cc(-c2cccs2)nc2ccccc12`, the inhibition is 28.4%. For `O=C(CCCCCN1C(=O)c2ccccc2C1=O)Oc1ccc2c3c(c(=O)oc2c1)CCC3`, the inhibition was -61.9%. For `C/C(=N/NC(=O)c1ccccn1)c1ccncc1` the value was -12.4%; for `CN(NC(=O)COc1ccccc1)c1ccccc1`, 5.9%; for `Cc1ccc2oc(Nc3nc(C)cc(C)n3)nc2c1`, 12.4%. Regarding `COc1ccc(OC)c(N2C(N)=C(C#N)C(c3ccc(OC)c(O)c3)C3=C2CC(C)(C)CC3=O)c1` (stereo not given), the inhibition is 16.3%.

In the case of `N#C/C(=C\c1ccco1)C(=O)Nn1cnnc1`, the inhibition is 1%. For `COc1ccc(CNC(=O)Nc2cccc3ccccc23)cc1` the value was 7.6%. `CCCc1nc2oc3c(N4CCNCC4)ncnc3c2c2c1CCCC2`: the inhibition is 14.5%.

As for `CNC(=S)N1N=C(c2ccc(C)cc2)CC1c1ccc(N(C)C)cc1` (stereo not given), the inhibition was 7.7%. The same measure for `CCOC(=O)C(CSCC(=O)c1ccc(Br)cc1)NC(=O)OC(C)(C)C` (stereo not given): 3.7%; for `CCOc1cc(/C=C2\SC(=S)N(Nc3ccccc3)C2=O)ccc1O`: 9%; for `Cc1cc(C(=O)Nc2ccc(Br)cc2)cs1`: 9.2%.

Regarding `COc1cccc(CNC(=O)C2CCC(CNS(=O)(=O)c3cccc4cccnc34)CC2)c1` (stereo not given), the inhibition is 27.1%. For `Cc1cccc(NC(=O)COC(=O)c2ccccc2SCC(=O)N2CCCC2)c1` the value was 30.1%; for `CC(C)C(=O)NNC(=O)c1ccccn1`, 13.4%.

In the case of `Nc1c2c(nc3sc4c(c13)CCCCC4)CCCCC2`, the inhibition is -28.2%. For `Cc1cc(=S)nc(-c2ccccn2)[nH]1` the value was -17.8%; for `O=C(CSc1ccc2nnc(-c3ccccn3)n2n1)NCc1ccco1`, -19.3%; for `C/C(=N\NC(=O)c1nnn(-c2nonc2N)c1-c1ccc2c(c1)OCO2)c1cccs1`, -7.9%. For `Cc1ccc(NC(=O)CCCCCN2C(=O)[C@@H]3Cc4ccccc4CN3C2=O)c(C)c1` the value was 26.6%; for `O=C1CC(Cc2ccccc2)C(=O)N1CCCn1ccnc1` (stereo not given), -24.1%. For `Oc1c(C(c2ccccc2Cl)N2CCCC2)ccc2cccnc12` (stereo not given) the value was 57.9% (active); for `C/C(=N\NC(=O)COc1ccccc1-c1ccccc1)c1cccnc1`, -42.8%; for `COc1cccc2sc(Nc3nc(-c4ccncc4)cs3)nc12`, -21.7%.

`CCC(=O)N1CC2(CC(c3cccc(NC(=O)COc4ccc(Cl)cc4)c3)=NO2)C[C@@H]1C(N)=O` (stereo not given in full): the inhibition was 8.3%. The same measure for `O=C(Nc1nc2ccc(F)cc2s1)c1cccs1`: -4.2%. For `CCN(CCCNC(=O)C1CCN(S(=O)(=O)CC)CC1)c1ccccc1`, the inhibition was 17.3%. For `Cc1ccc(Sc2cc(NCCCO)c([N+](=O)[O-])c3nonc23)cc1`, the inhibition was 5.8%. Take `CC(C)N(C(=O)COC(=O)c1ccccc1C(=O)c1ccc(Cl)c([N+](=O)[O-])c1)C(C)C`: the inhibition was 24.3%.

As to `Cc1ccc(OCc2ccccc2C)c([N+](=O)[O-])n1`, the inhibition was -33%.

Regarding `O=C(Nc1nccs1)c1sc2ccccc2c1Cl`, the inhibition is -49.2%.

Regarding `CCCOc1cccc(-c2cc(C(=O)N/N=C/c3cccnc3)c3ccccc3n2)c1`, the inhibition was -14%.

Consider `C/C(=N\NC(=O)C1COc2ccccc2O1)c1cccs1` (stereo not given), for which the inhibition is -9.2%. For `NNC(=O)c1cc(-c2cccs2)nc2ccccc12` the value was 40.8%. On to `NS(=O)(=O)c1ccc(Nc2ccc([N+](=O)[O-])c3nonc23)cc1`, for which the inhibition was -10.8%.

With `CC1=NN(c2ccccc2)C(=O)/C1=C/N(C)C`, the inhibition was 3.4%.

For the molecule `CCOc1ccc2nc(NC(=O)c3cnc(C)cn3)sc2c1`, the inhibition was 54.4%. Take `CCNc1cc(Nc2c(C)n(C)n(-c3ccccc3)c2=O)c([N+](=O)[O-])c2nonc12`: the inhibition was 13.1%. For `Cc1c(N2C(=O)/C(=C/c3ccccc3)SC2=S)c(=O)n(-c2ccccc2)n1C` the value was -9.4%. For `Cc1csc(NC(=S)Nc2cccc(Cl)c2)n1` the value was 57.9% (active). For `Cc1cc(Cl)ccc1NC(=O)Cn1cncn1` the value was -2.4%; for `CCc1nc(N2CCN(C(C)=O)CC2)c2c3c(sc2n1)CC(C(C)(C)C)CC3` (stereo not given), -42.9% [at 20 µM]. For `CCc1nnc(NC(=O)c2ccc(-c3ccccc3F)o2)s1`, the inhibition is -18.1%. For `Cc1ccccc1NC(=O)COC(=O)c1ccc(S(C)(=O)=O)c([N+](=O)[O-])c1` the value was 53.9% [at 20 µM] (active); for `Oc1ccc2ccccc2c1/C=N/c1nccs1`, -15.8%.

Turning to `Cc1ccc(SC[C@H](CC(C)C)N2CCN(C)CCC2=O)cc1`, the inhibition is 30.9%.

Regarding `CCOCCCNC(=O)C(c1ccc(C)cc1)N(Cc1ccc2c(c1)OCO2)C(=O)CNC(C)=O` (stereo not given), the inhibition is -0.2%. In the case of `CCCC(=O)OCCNc1cc(Sc2nc3ccccc3[nH]2)c2nonc2c1[N+](=O)[O-]`, the inhibition is 49.9%. The same measure for `CC1(C)Cc2c(c(-c3ccco3)nc3sc4c(NCC5CCCO5)ncnc4c23)CO1` (stereo not given): -42.4%. As for `COC(=O)c1[nH]c2ccc(C)cc2c1NC(=O)CN1CCN(c2ccc(F)cc2)CC1`, the inhibition was -0.7%. Turning to `O=C(Nc1nnc(-c2ccc3c(c2)OCCO3)o1)c1ccc(Cc2ccccc2)cc1`, the inhibition is 51.8% (active). The same measure for `O=C(N/N=C/c1ccccn1)c1ccc(NC(=O)c2cccc([N+](=O)[O-])c2)cc1`: -28.7%; for `CN(C)CCCNC(=S)NCCNc1nc2cc3c(cc2cc1C#N)OCO3`: 0.9%; for `COCCN=c1scc(-c2cc(OC)c(OC)c(OC)c2)n1/N=C/c1c(C)[nH]c2ccccc12`: 26.6%. The same measure for `O=C(Nc1nnc(SCc2ccc(F)cc2)s1)c1cnccn1`: -29.3% [at 20 µM]; for `CCOC(=O)C(C(C)C)C(N)Cc1ccc(F)cc1` (stereo not given): -13.5%.

Consider `CN(C)S(=O)(=O)c1cccc(C(=O)Nc2cc(Cl)ccc2O)c1`, for which the inhibition is -1.5%. In the case of `Cc1c(Nc2cc(N3CCOCC3)c3nonc3c2[N+](=O)[O-])c(=O)n(-c2ccccc2)n1C`, the inhibition was 25.4%. For `Cc1ccccc1Cn1cc(NC(=O)CCCn2nc([N+](=O)[O-])cc2C)cn1` the value was 16.3%; for `Fc1ccc(-c2ccnc(=S)[nH]2)cc1`, 2.9%. The same measure for `O=C(NC1CC2CCCC(C1)N2Cc1ccccc1)c1cccc(Cl)c1` (stereo not given): 13.7% [at 20 µM]; for `CCCOc1ccc(C(=O)NNC(=S)NC(C)=O)cc1`: 19.1%. The same measure for `Cc1nn(C)cc1CNC(=O)C1(C)CC1(Cl)Cl` (stereo not given): 11.1%. On to `C/C(=N\Nc1nc(-c2ccccn2)nc2ccccc12)c1ccc(F)cc1`, for which the inhibition was 31.6%. As to `Cc1cccc(NC(=O)CSc2cccc3cccnc23)c1`, the inhibition is -3%. For `C(=C\CSc1ncn[nH]1)/CSc1ncn[nH]1` the value was 0.4%.

`CCOc1ccc(N2CC(C(=O)Nc3ccncc3)CC2=O)cc1` (stereo not given): the inhibition is 15.6%. For `Cc1ccccc1-c1nc(CS(=O)(=O)CC(=O)N2CCOCC2)c(C)o1` the value was -6%. As for `Cc1ccc(OCc2cccc(S(=O)(=O)N(C)C)c2)c([N+](=O)[O-])n1`, the inhibition is -0.3%.

As for `Cc1cc(C)cc(NC(=O)CSc2nnc(-c3cc(C)[nH]n3)n2N)c1`, the inhibition was -17.6%. As to `Nc1c2c(nc3sc4c(c13)CCCC4)-c1ccccc1CC2`, the inhibition was 9.5%. The same measure for `O=C(Nc1nnc(-c2cccs2)o1)c1cccc(C(F)(F)F)c1`: 100% (active); for `Oc1[nH]c2ccccc2c1C=Nc1ccc2c(c1)OCCO2`: 0.8%; for `CC(C)CNS(=O)(=O)c1ccc(CCC(=O)N2CCC(C(N)=O)CC2)cc1`: -7.7%. For `Oc1ccc(N=Nc2ccccc2C(F)(F)F)c2cccnc12` the value was 29.5%. Take `C/C=C(/C)C(=O)O[C@@H]1c2cc3c(c(OC)c2-c2c(cc(OC)c(OC)c2OC)[C@@H](OC(C)=O)[C@@H](C)[C@H]1C)OCO3`: the inhibition is 10.7%.
